Measurements published in publication PMC11006913.

What was measured:
Assay in all cases: PBM; 200 nM protein, PBS
Details in all cases: dsDNA, one strand shown
HESX1 [1] = molecular target: HESX1 (Homo sapiens, UniProt Q9UBX0 95-180, R165K)
ALX4 [2] = molecular target: ALX4 (Homo sapiens, UniProt Q9H161 200-286)
PRRX1 [3] = molecular target: PRRX1 (Homo sapiens, UniProt P54821 80-166, F113S)
ALX4 [4] = molecular target: ALX4 (Homo sapiens, UniProt Q9H161 200-286, Q225E)
HESX1 [5] = molecular target: HESX1 (Homo sapiens, UniProt Q9UBX0 95-180)
Chain of HESX1 (Homo sapiens, UniProt Q9UBX0 95-180) (Q9UBX0 95-180): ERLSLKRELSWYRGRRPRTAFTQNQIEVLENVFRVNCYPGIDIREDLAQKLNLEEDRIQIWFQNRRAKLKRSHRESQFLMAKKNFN

MSX2 [6] = molecular target: MSX2 (Homo sapiens, UniProt P35548 130-214, R199I)
Chain of MSX2 (Homo sapiens, UniProt P35548 130-214, R199I) (P35548 130-214 R199I): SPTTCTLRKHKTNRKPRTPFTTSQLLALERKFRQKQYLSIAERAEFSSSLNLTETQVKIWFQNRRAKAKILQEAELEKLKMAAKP

ALX1 [7] = molecular target: ALX1 (Homo sapiens, UniProt Q15699 118-204, L144V)
Chain of ALX1 (Homo sapiens, UniProt Q15699 118-204, L144V) (Q15699 118-204 L144V): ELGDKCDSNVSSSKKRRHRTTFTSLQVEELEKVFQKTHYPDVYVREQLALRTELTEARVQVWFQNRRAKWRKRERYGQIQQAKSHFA

ALX1 [8] = molecular target: ALX1 (Homo sapiens, UniProt Q15699 118-204, L144R)
Chain of ALX1 (Homo sapiens, UniProt Q15699 118-204, L144R) (Q15699 118-204 L144R): as the sequence (Q15699 118-204 L144V) above, with V27R counted along it

PROP1 [9] = molecular target: PROP1 (Homo sapiens, UniProt O75360 56-141)
Chain of PROP1 (Homo sapiens, UniProt O75360 56-141) (O75360 56-141): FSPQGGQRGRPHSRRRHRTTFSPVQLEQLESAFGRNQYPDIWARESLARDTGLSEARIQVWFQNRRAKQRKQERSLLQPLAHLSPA

HESX1 [10] = molecular target: HESX1 (Homo sapiens, UniProt Q9UBX0 95-180, R109Q)
Chain of HESX1 (Homo sapiens, UniProt Q9UBX0 95-180, R109Q) (Q9UBX0 95-180 R109Q): as the sequence (Q9UBX0 95-180) above, with R15Q counted along it

PROP1 [11] = molecular target: PROP1 (Homo sapiens, UniProt O75360 56-141, R99H)
Chain of PROP1 (Homo sapiens, UniProt O75360 56-141, R99H) (O75360 56-141 R99H): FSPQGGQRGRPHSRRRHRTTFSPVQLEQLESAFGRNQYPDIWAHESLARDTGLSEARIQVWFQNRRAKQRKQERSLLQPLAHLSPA

ALX3 = ALX3 (Homo sapiens, UniProt O95076 139-225, L168Q)
Chain of ALX3 (O95076 139-225 L168Q): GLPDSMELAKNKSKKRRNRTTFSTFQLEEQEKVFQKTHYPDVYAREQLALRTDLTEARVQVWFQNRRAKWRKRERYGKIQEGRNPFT

HESX1 [12] = molecular target: HESX1 (Homo sapiens, UniProt Q9UBX0 95-180, P111T)
Chain of HESX1 (Homo sapiens, UniProt Q9UBX0 95-180, P111T) (Q9UBX0 95-180 P111T): as the sequence (Q9UBX0 95-180) above, with P17T counted along it

PROP1 [13] = molecular target: PROP1 (Homo sapiens, UniProt O75360 56-141, F88S)
Chain of PROP1 (Homo sapiens, UniProt O75360 56-141, F88S) (O75360 56-141 F88S): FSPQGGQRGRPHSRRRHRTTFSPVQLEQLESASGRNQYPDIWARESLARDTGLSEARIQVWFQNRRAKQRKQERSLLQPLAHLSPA

MSX2 [14] = molecular target: MSX2 (Homo sapiens, UniProt P35548 130-214, F161Y)
Chain of MSX2 (Homo sapiens, UniProt P35548 130-214, F161Y) (P35548 130-214 F161Y): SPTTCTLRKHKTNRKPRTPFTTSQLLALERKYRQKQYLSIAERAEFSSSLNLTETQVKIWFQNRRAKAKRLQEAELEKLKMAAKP

HESX1 [15] = molecular target: HESX1 (Homo sapiens, UniProt Q9UBX0 95-180, F115L)
Chain of HESX1 (Homo sapiens, UniProt Q9UBX0 95-180, F115L) (Q9UBX0 95-180 F115L): as the sequence (Q9UBX0 95-180) above, with F21L counted along it

ALX1 [16] = molecular target: ALX1 (Homo sapiens, UniProt Q15699 118-204)
Chain of ALX1 (Homo sapiens, UniProt Q15699 118-204) (Q15699 118-204): as the sequence (Q15699 118-204 L144V) above, with V27L counted along it

PRRX1 [17] = molecular target: PRRX1 (Homo sapiens, UniProt P54821 80-166)
Chain of PRRX1 (Homo sapiens, UniProt P54821 80-166) (P54821 80-166): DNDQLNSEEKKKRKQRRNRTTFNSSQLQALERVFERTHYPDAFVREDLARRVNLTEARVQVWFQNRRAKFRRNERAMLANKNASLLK

Chain of HESX1 (Homo sapiens, UniProt Q9UBX0 95-180, R165K) (Q9UBX0 95-180 R165K): as the sequence (Q9UBX0 95-180) above, with R71K counted along it
Chain of PRRX1 (Homo sapiens, UniProt P54821 80-166, F113S) (P54821 80-166 F113S): as the sequence (P54821 80-166) above, with F34S counted along it
Chain of ALX4 (Homo sapiens, UniProt Q9H161 200-286) (Q9H161 200-286): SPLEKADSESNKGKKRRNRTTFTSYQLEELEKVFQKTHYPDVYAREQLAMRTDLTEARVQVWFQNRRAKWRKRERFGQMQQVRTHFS
Chain of ALX4 (Homo sapiens, UniProt Q9H161 200-286, Q225E) (Q9H161 200-286 Q225E): as the sequence (Q9H161 200-286) above, with Q26E counted along it

AATTATTA was tested, and the binding signal (HESX1 [1]) was 11.5 upbm affinity estimate (log intensity, higher = more binding, comparable within an allelic series), the binding signal (ALX4 [2]) was 13.5 upbm affinity estimate (log intensity, higher = more binding, comparable within an allelic series) and the binding signal (PRRX1 [3]) was 11.3 upbm affinity estimate (log intensity, higher = more binding, comparable within an allelic series). The binding signal (ALX4 [4]) was 12.8 upbm affinity estimate (log intensity, higher = more binding, comparable within an allelic series), the binding signal (HESX1 [5]) was 11.7 upbm affinity estimate (log intensity, higher = more binding, comparable within an allelic series) and the binding signal (MSX2 [6]) was 12.3 upbm affinity estimate (log intensity, higher = more binding, comparable within an allelic series). The binding signal (ALX1 [7]) was 11.4 upbm affinity estimate (log intensity, higher = more binding, comparable within an allelic series), the binding signal (ALX1 [8]) was 11.2 upbm affinity estimate (log intensity, higher = more binding, comparable within an allelic series) and the binding signal (PROP1 [9]) was 11 upbm affinity estimate (log intensity, higher = more binding, comparable within an allelic series). The binding signal (HESX1 [10]) was 8.87 upbm affinity estimate (log intensity, higher = more binding, comparable within an allelic series), the binding signal (PROP1 [11]) was 10.8 upbm affinity estimate (log intensity, higher = more binding, comparable within an allelic series) and the binding signal (ALX3) was 10.4 upbm affinity estimate (log intensity, higher = more binding, comparable within an allelic series). The binding signal (HESX1 [12]) was 10.3 upbm affinity estimate (log intensity, higher = more binding, comparable within an allelic series), the binding signal (PROP1 [13]) was 7.79 upbm affinity estimate (log intensity, higher = more binding, comparable within an allelic series) and the binding signal (MSX2 [14]) was 13.1 upbm affinity estimate (log intensity, higher = more binding, comparable within an allelic series). For the same sequence, the binding signal (HESX1 [15]) was 8 upbm affinity estimate (log intensity, higher = more binding, comparable within an allelic series), the binding signal (ALX1 [16]) was 12 upbm affinity estimate (log intensity, higher = more binding, comparable within an allelic series) and the binding signal (PRRX1 [17]) was 13.4 upbm affinity estimate (log intensity, higher = more binding, comparable within an allelic series).

For GCCCCCCA, the binding signal (HESX1 [1]) was 6.24 upbm affinity estimate (log intensity, higher = more binding, comparable within an allelic series), the binding signal (HESX1 [5]) was 6.28 upbm affinity estimate (log intensity, higher = more binding, comparable within an allelic series) and the binding signal (HESX1 [10]) was 6.41 upbm affinity estimate (log intensity, higher = more binding, comparable within an allelic series). For the same sequence, the binding signal (HESX1 [12]) was 6.34 upbm affinity estimate (log intensity, higher = more binding, comparable within an allelic series) and the binding signal (HESX1 [15]) was 6.4 upbm affinity estimate (log intensity, higher = more binding, comparable within an allelic series).

GCAATTAC was tested, and the binding signal (HESX1 [1]) was 11.4 upbm affinity estimate (log intensity, higher = more binding, comparable within an allelic series), the binding signal (HESX1 [5]) was 11.5 upbm affinity estimate (log intensity, higher = more binding, comparable within an allelic series) and the binding signal (MSX2 [6]) was 12.5 upbm affinity estimate (log intensity, higher = more binding, comparable within an allelic series). The binding signal (HESX1 [10]) was 8.2 upbm affinity estimate (log intensity, higher = more binding, comparable within an allelic series), the binding signal (HESX1 [12]) was 9.93 upbm affinity estimate (log intensity, higher = more binding, comparable within an allelic series) and the binding signal (MSX2 [14]) was 13.4 upbm affinity estimate (log intensity, higher = more binding, comparable within an allelic series). The binding signal (HESX1 [15]) was 7.19 upbm affinity estimate (log intensity, higher = more binding, comparable within an allelic series).

With CGCGTAGC the binding signal (HESX1 [1]) was 6.51 upbm affinity estimate (log intensity, higher = more binding, comparable within an allelic series), the binding signal (HESX1 [5]) was 6.55 upbm affinity estimate (log intensity, higher = more binding, comparable within an allelic series) and the binding signal (HESX1 [10]) was 6.51 upbm affinity estimate (log intensity, higher = more binding, comparable within an allelic series). The binding signal (HESX1 [12]) was 6.44 upbm affinity estimate (log intensity, higher = more binding, comparable within an allelic series) and the binding signal (HESX1 [15]) was 6.54 upbm affinity estimate (log intensity, higher = more binding, comparable within an allelic series).

In the case of CCAGGACC, the binding signal (HESX1 [1]) is reported as 6.54 upbm affinity estimate (log intensity, higher = more binding, comparable within an allelic series), the binding signal (HESX1 [5]) is reported as 6.39 upbm affinity estimate (log intensity, higher = more binding, comparable within an allelic series) and the binding signal (HESX1 [10]) is reported as 6.57 upbm affinity estimate (log intensity, higher = more binding, comparable within an allelic series). For the same sequence, the binding signal (HESX1 [12]) was 6.52 upbm affinity estimate (log intensity, higher = more binding, comparable within an allelic series) and the binding signal (HESX1 [15]) was 6.51 upbm affinity estimate (log intensity, higher = more binding, comparable within an allelic series).

With CGATTATC the binding signal (HESX1 [1]) was 8.23 upbm affinity estimate (log intensity, higher = more binding, comparable within an allelic series), the binding signal (HESX1 [5]) was 8.64 upbm affinity estimate (log intensity, higher = more binding, comparable within an allelic series) and the binding signal (HESX1 [15]) was 6.88 upbm affinity estimate (log intensity, higher = more binding, comparable within an allelic series).

In the case of CCCGGCTC, the binding signal (HESX1 [1]) is reported as 6.39 upbm affinity estimate (log intensity, higher = more binding, comparable within an allelic series), the binding signal (HESX1 [5]) is reported as 6.47 upbm affinity estimate (log intensity, higher = more binding, comparable within an allelic series) and the binding signal (HESX1 [10]) is reported as 6.38 upbm affinity estimate (log intensity, higher = more binding, comparable within an allelic series). For the same sequence, the binding signal (HESX1 [12]) was 6.47 upbm affinity estimate (log intensity, higher = more binding, comparable within an allelic series) and the binding signal (HESX1 [15]) was 6.5 upbm affinity estimate (log intensity, higher = more binding, comparable within an allelic series).

In the case of AAGCTGGC, the binding signal (HESX1 [1]) is reported as 6.31 upbm affinity estimate (log intensity, higher = more binding, comparable within an allelic series), the binding signal (HESX1 [5]) is reported as 6.21 upbm affinity estimate (log intensity, higher = more binding, comparable within an allelic series) and the binding signal (HESX1 [10]) is reported as 6.45 upbm affinity estimate (log intensity, higher = more binding, comparable within an allelic series). The binding signal (HESX1 [12]) was 6.39 upbm affinity estimate (log intensity, higher = more binding, comparable within an allelic series) and the binding signal (HESX1 [15]) was 6.51 upbm affinity estimate (log intensity, higher = more binding, comparable within an allelic series).

CCCCCAGC was tested, and the binding signal (HESX1 [1]) was 6.28 upbm affinity estimate (log intensity, higher = more binding, comparable within an allelic series), the binding signal (HESX1 [5]) was 6.22 upbm affinity estimate (log intensity, higher = more binding, comparable within an allelic series) and the binding signal (HESX1 [10]) was 6.3 upbm affinity estimate (log intensity, higher = more binding, comparable within an allelic series). For the same sequence, the binding signal (HESX1 [12]) was 6.31 upbm affinity estimate (log intensity, higher = more binding, comparable within an allelic series) and the binding signal (HESX1 [15]) was 6.46 upbm affinity estimate (log intensity, higher = more binding, comparable within an allelic series).

GTCCTGCA was tested, and the binding signal (HESX1 [1]) was 6.29 upbm affinity estimate (log intensity, higher = more binding, comparable within an allelic series), the binding signal (HESX1 [5]) was 6.29 upbm affinity estimate (log intensity, higher = more binding, comparable within an allelic series) and the binding signal (HESX1 [10]) was 6.46 upbm affinity estimate (log intensity, higher = more binding, comparable within an allelic series). The binding signal (HESX1 [12]) was 6.46 upbm affinity estimate (log intensity, higher = more binding, comparable within an allelic series) and the binding signal (HESX1 [15]) was 6.53 upbm affinity estimate (log intensity, higher = more binding, comparable within an allelic series).

For ACAATTAT, the binding signal (HESX1 [1]) was 11.8 upbm affinity estimate (log intensity, higher = more binding, comparable within an allelic series), the binding signal (PRRX1 [3]) was 11.2 upbm affinity estimate (log intensity, higher = more binding, comparable within an allelic series) and the binding signal (HESX1 [5]) was 12.1 upbm affinity estimate (log intensity, higher = more binding, comparable within an allelic series). For the same sequence, the binding signal (MSX2 [6]) was 12.6 upbm affinity estimate (log intensity, higher = more binding, comparable within an allelic series), the binding signal (HESX1 [10]) was 8.44 upbm affinity estimate (log intensity, higher = more binding, comparable within an allelic series) and the binding signal (PROP1 [11]) was 10.8 upbm affinity estimate (log intensity, higher = more binding, comparable within an allelic series). For the same sequence, the binding signal (ALX3) was 10.2 upbm affinity estimate (log intensity, higher = more binding, comparable within an allelic series), the binding signal (HESX1 [12]) was 10.3 upbm affinity estimate (log intensity, higher = more binding, comparable within an allelic series) and the binding signal (MSX2 [14]) was 13.4 upbm affinity estimate (log intensity, higher = more binding, comparable within an allelic series). For the same sequence, the binding signal (HESX1 [15]) was 7.61 upbm affinity estimate (log intensity, higher = more binding, comparable within an allelic series) and the binding signal (PRRX1 [17]) was 13.2 upbm affinity estimate (log intensity, higher = more binding, comparable within an allelic series).
